Test results from PubChem BioAssay (NCATS).
Values without a mark were called inactive. Calls come from the whole dose curve; as a rule, active = well fitted inhibition curve with a large enough effect; inconclusive = small, poorly fitted or top-dose-only effect; inactive = flat fitted curve, though single readings scatter.

Each compound was assayed on Nanoluciferase (engineered Oplophorus gracilirostris luciferase) (assay: Primary Nanoluciferase (NLuc) qHTS assay for identification of artifact compounds. (AID 1845222)). Conditions: NLuc-conditioned medium, Nano-Glo luminescence, 5 min; series mostly up to 54.1 µM; activity, negative = inhibition: at the top concentration.
From the text: PI: Alexander Tropsha Ph.D.
UNC Eshelman School of Pharmacy
University of North Carolina, Chapel Hill, North Carolina
Hits from high-throughput screening (HTS) of chemical libraries are often false positives due to their interference with the assay detection technology. In response to this problem, we generated the largest publicly available library of chemical liabilities and developed a free webtool to predict HTS artifacts, both of which are described herein. More specifically, we generated, curated, and integrated HTS datasets for thiol reactivity, redox activity, and luciferase (firefly and nano) activity. Using these curated datasets, we developed and validated several Quantitative Structure-Interference Relationship (QSIR) models to predict nuisance behavior. […] These models were employed for virtual profiling of the National Center for Advancing Translational Science's (NCATS) in-house library, and 256 compounds for each assay were selected for the experimental validation of nuisance behavior. The BA for these external predictions ranged from 58 to 78% for compounds within the applicability domains of the models. […] The models developed in this study, along with aggregation models previously developed by our group (SCAM Detective) were implemented in "Liability Predictor," an online tool which may be used as part of chemical library design or for triaging HTS hits. Both the models and the curated datasets are publicly available at https://liability.mml.unc.edu/.
SEQUENCE No. (e.g., 1, 2, 3, etc.); […] (e.g., Cells, Incubation, Reagent, etc.); VALUE; DESCRIPTION.
1; Reagent; 2 uL; Nanoluciferase media.
2; Compounds and control; 16 nL; Kalypsis pin tool (Wako USA) equipped with a 1536-well pin head.
4; Reagent; 2 uL; Luciferase enzyme.
6; Detection; Luminescence, ViewLux microplate reader.
NOTES (numbers refer to Sequence numbers above)
1. Medium was collected from the culture flasks of NLuc-expressing S16 cells (80% confluent) prior to cell plating, filtered through a 0.22um filter, and frozen at -20C prior to use. Media was diluted (1:55) and 2 uL was dispensed into all wells of a 1536-well assay plate (solid-bottom white plate; Greiner Bio One, Monroe, NC).
2. A Wako Pin-tool (Wako Automation, Richmond, VA) was used to transfer 16 nL of compounds (consisting of 7-plates in qHTS format, final concentration range 18.3 nM to 114 uM) or control Cilnidipine (final concentration range 623 nM to 80 uM).
3. 15 min. incubation at room temperature protected from light.
4. 2 uL of NLuc substrate (1:100 in Nano-Glo luciferase buffer; Nano-Glo luminescence assay, Promega, Madison, WI) was dispensed for a final assay volume of 4 uL.
5. Plates were centrifuged (121xg, 15 seconds) and incubated for 5 minutes.
6. Samples were read for luminescence on a ViewLux CCD imager (PerkinElmer). Data were normalized to no-enzyme (0% activity) and no-inhibitor (DMSO; 100%) controls and the resulting percent inhibition data were fitted to a 4-parameter Hill equation using NCATS in-house software.

Compound | activity, negative = inhibition
NC(=O)[C@@H]1CC[C@H](c2ccc(OCc3ccccc3F)cc2)N1 | 3.66%
COC(=O)C1=CO[C@@H](O[C@@H]2O[C@H](CO)[C@@H](O)[C@H](O)[C@H]2O)/C(=C\CO)[C@@H]1CC(=O)OCCc1ccc(O)cc1 | 0.878% [at 25.7 µM]
CC1(C)CC[C@]2(C(=O)O)CC[C@]3(C)C(=CCC4[C@@]5(C)C[C@H](O)[C@H](O[C@@H]6O[C@H](CO)[C@@H](O)[C@H](O)[C@H]6O)[C@@](C)(CO)C5[C@H](O)C[C@]43C)[C@@H]2C1 (stereo not given in full) | -0.02% [at 25.7 µM]
CCC(C)/C=C(C)/C=C/C1=CC2=C(Cl)C(=O)C(C)(OC(C)=O)C(=O)C2=CN1C(CCCN=C(N)N)C(=O)O (stereo not given) | -4.05% [at 25.7 µM]
C[C@@]1(O)[C@H](O)[C@@H](CO)O[C@H]1n1cnc2c(=O)[nH]c(N)nc21 | 3.13%
CC(=O)/C=C/C1(O)C(C)CC(O[C@@H]2O[C@H](CO)[C@@H](O)[C@H](O)[C@H]2O)CC1(C)C (stereo not given in full) | 1.78% [at 25.7 µM]
CCC1OC(=O)C(C)CC(C)C(=O)/C(C)=C/C(C)C(=O)/C=C/C1(C)O (stereo not given) | 3.72%
N#Cc1cc(-c2n[nH]c(-c3ccncc3)n2)ccn1 | -21.8%
CC/C=C\C(O)C(O)C1=C(C)C(=O)C2(O1)C(=O)NC(OC)(C(=O)c1ccccc1)C2O (stereo not given) | -10.2% [at 25.7 µM]
COC(=O)C1=CO[C@@H](O[C@@H]2O[C@H](CO)[C@@H](O)[C@H](O)[C@H]2O)[C@H]2[C@@H]1[C@H](O)[C@H](O)[C@]2(C)O | 2.14% [at 25.7 µM]
C=CC(C)(CC/C=C(\C)C(=O)OC)OC1OC(COC(=O)CC(C)(O)CC(=O)O)C(O)C(O)C1O (stereo not given) | -2.63% [at 25.7 µM]
COC(=O)C(CC1(O)c2ccccc2N2C(=O)C(CC(C)C)NC21)n1cnc2ccccc2c1=O (stereo not given) | 3% [at 25.7 µM]
COC(=O)C1=COC(OC2OC(CO)C(O)C(O)C2O)C2C(C)C(OC(C)=O)C(OC(=O)c3ccccc3)C12 (stereo not given) | 1.07% [at 25.7 µM]
COC(=O)[C@]1(C)CCC[C@@]2(C)[C@@H]3CC[C@@H]4C[C@@]3(CC[C@@H]21)C[C@H]4C(=O)O | 4.73%
OC[C@@]1(O)CO[C@@H](OC[C@H]2O[C@@H](Oc3ccccc3)[C@H](O)[C@@H](O)[C@@H]2O)[C@@H]1O | -2.4%
CC1CCC23COC(=O)C2=CC(O)CC3C1(C)CCc1ccoc1 (stereo not given) | 0.56%
CC(C)c1ccc2c(c1)[C@H](O)CC1[C@@](C)(C(=O)O)CCC[C@]21C (stereo not given in full) | -0.192%
CC(=O)O[C@@H]1CC2C(C)(C)C(=O)C=C[C@]2(C)C2CC[C@]3(C)C(=CC(=O)[C@@H]3c3ccoc3)[C@@]21C (stereo not given in full) | 2.3% [at 25.7 µM]
COC(=O)C1C(O)CCC2CN3CCc4c([nH]c5ccccc45)C3CC21 (stereo not given) | -4.65%
C=C1CCC2C(C)(C)CCC[C@]2(C)[C@H]1CC/C(C)=C/C(=O)O (stereo not given in full) | 1.19%

Compound | activity, negative = inhibition
C/C=C(/C)C(=O)OC1CC(C)(C)CC2C3=CCC4C5(C)CCC(OC6OC(C)C(OC7OC(C(=O)O)C(O)C(OC8OC(CO)C(O)C(O)C8OC8OC(CO)C(O)C(O)C8O)C7O)C(O)C6O)C(C)(C)C5CCC4(C)C3(C)C(OC(=O)/C=C/C=C/C=C/CCC)C(OC(C)=O)C12CO (stereo not given) | -1.65% [at 11.6 µM]
COc1cc(C2Oc3c(OC)cc(/C=C/C(=O)OC4CC(O)(C(=O)O)CC(O)C4O)cc3C2CO)ccc1O (stereo not given) | 3.32% [at 25.7 µM]
COC1OC(=O)C2=C1C1(C)CCCC(C)(C)C1CC2O (stereo not given) | 3.83%
C=C(C(=O)O)C1CC(O)C2(C)CCCC(C)(O)C2C1 (stereo not given) | -0.302%
COC(=O)[C@H](Cc1cccc(C(=N)N)c1)[C@@H](C)NC(=O)c1ccc(-c2cc[n+]([O-])cc2)cc1 | 3.4%
CC1=C2C[C@H]3OC(=O)[C@H](O)[C@@]4(O)[C@@H](C)[C@@H](O)[C@H](O)C([C@@]2(C)[C@H](O)[C@@H](O)C1)[C@@]34C (stereo not given in full) | 0.883%
CC1CCC2(C(=O)OC3OC(CO)C(O)C(O)C3O)CCC3(C)C(=CCC4C5(C)CCC(O)C(C)(CO)C5CCC43C)C2C1(C)O (stereo not given) | -0.319% [at 25.7 µM]
NC[C@H]1CCC[C@@H](CNC(=O)[C@@H](Cc2c[nH]c3ccccc23)NC(=O)N2CCC3(C=Cc4ccccc43)CC2)C1 | 1.01%
O=C(/C=C/c1ccccc1)O[C@@H]1[C@@H](CO)O[C@@](CO)(O[C@H]2O[C@H](CO)[C@@H](O)[C@H](O)[C@H]2O)[C@H]1O | 4.21% [at 25.7 µM]
COC(=O)C1=CO[C@@H](O[C@@H]2O[C@H](CO)[C@@H](O)[C@H](O)[C@H]2O)[C@@H]2[C@@H](CO)[C@@H](O)C(O)[C@H]12 (stereo not given in full) | 0% [at 25.7 µM]
Cc1occc(=O)c1O[C@@H]1O[C@H](CO[C@@H]2OC[C@](O)(CO)[C@H]2O)[C@@H](O)[C@H](O)[C@H]1O | 3.64% [at 25.7 µM]
COc1c2c(c(C)c3c1C(=O)OC3)OC1(C)CC(O)C34OC(O)(CCC3(C)C1C2)OC4(C)C (stereo not given) | 2.15% [at 25.7 µM]
O=C(O)C[C@H]1CCC(=O)[C@@H]1C/C=C\CCO | -4.54%
OC[C@H]1O[C@@H](Oc2cc(O)cc(-c3cc4ccc(O[C@@H]5O[C@H](CO)[C@@H](O)[C@H](O)[C@H]5O)cc4o3)c2)[C@H](O)[C@@H](O)[C@@H]1O | -4.39% [at 25.7 µM]
CC(=O)O[C@H]1C[C@@H](O)C(C)(C)C2C[C@@H](OC(C)=O)[C@@]3(C)C4=CCC(C(CO)CC(O)C5OC5(C)C)[C@]4(C)CCC3[C@]21C (stereo not given in full) | 2.26% [at 25.7 µM]
NCCCCN(Cc1nc2ccccc2[nH]1)[C@H]1CCCc2cccnc21 | 3.34% [at 25.7 µM]
CCOC(=O)C(CCc1ccccc1)NC(C)C(=O)N1Cc2ccccc2CC1C(=O)O (stereo not given) | 3.17%
O=C(OC[C@H]1O[C@@H](Oc2ccccc2COC(=O)C2(O)C=CCCC2O)[C@H](O)[C@@H](O)[C@@H]1O)c1ccccc1 (stereo not given in full) | -6% [at 25.7 µM]
C/C(=C\C(=O)C(C)C1CCC2C3=C(CCC21C)C1(C)CCC(=O)C(C)(C)C1(O)CC3)C(C)(C)O (stereo not given) | 1.44% [at 25.7 µM]
O=C(/C=C/N1C[C@@H]2C[C@@H]1CN2c1ccccn1)c1ccccc1O | -1.02%
